The text below walks through data of PubChem BioAssay (EPA / NIEHS).

Assay [1] has as its target Paired box protein Pax-6 (Homo sapiens) (UniProt P26367). Kind of assay: ATG_Pax6_CIS: Attagene CIS-FACTORIAL HepG2 Assay for human Paired Box 6 (PAX6) (AID 2282956). Particulars: HepG2 CIS-FACTORIAL PAX6 reporter transcription, RNA readout; actives raise or lower the signal. In a few lines: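 Transient MRTU transfection of HepG2 → compound exposure 24 h → TriZol RNA, oligo(dT) RT → PCR, 6-FAM primer extension, HpaI cut → capillary electrophoresis; activity fitted both directions against DMSO.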

The nature of assay [2]: ATG_PXRE_CIS: Attagene CIS-FACTORIAL HepG2 Assay for human Pregnane X Receptor Element (PXRE) (AID 2282957). The following applies: HepG2 Attagene CIS-FACTORIAL PXRE reporter, mRNA; actives raise or lower the signal. In a few lines:
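Transfect HepG2 with MRTUs (cis promoter elements); dose chemical, incubate 24 h; isolate RNA, RT with oligo(dT), PCR, 6-FAM label, HpaI cut, CE. Gain/loss fit vs DMSO.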

The nature of assay [3]: ATG_RORE_CIS: Attagene CIS-FACTORIAL HepG2 Assay for human RAR-related Orphan Receptor Element (RORE) (AID 2282959). The following applies: HepG2 Attagene cis-factorial RORE reporter, mRNA; actives raise or lower the signal. In a few lines: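 Transfect HepG2 with MRTUs; treat 24 h; extract RNA; RT with oligo(dT); PCR with reporter-specific primers; 6-FAM primer extension; HpaI digest 2 h at 37 C; capillary electrophoresis. Fit vs DMSO, bidirectional.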

Assay [4] can be described thus: ATG_Sox_CIS: Attagene CIS-FACTORIAL HepG2 Assay for human SRY-box transcription factor (SOX) (AID 2282960). Particulars: HepG2 Attagene cis-factorial SOX reporter, mRNA; actives raise or lower the signal. In a few lines: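 Fluorescence-labelled cDNA fragments from reporter transcripts, sized by CE, give the signal. Cells: HepG2, transiently transfected with cis-regulated reporter units. Exposure 24 h; DMSO negative control; bidirectional curve fitting.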

Assay [5] deals with Transcription factor Sp1 (Homo sapiens) (UniProt P08047). The experiment in a line: ATG_Sp1_CIS: Attagene CIS-FACTORIAL HepG2 Assay for human Specificity Protein 1 (Sp1) (AID 2282961). The following applies: HepG2 Sp1 cis-reporter transcription, actives raise or lower the signal. The procedure, abridged: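 Chemicals are dosed onto HepG2 cells transfected with multiple cis-promoter reporter constructs, and after 24 h reporter RNA is reverse-transcribed, PCR-amplified and resolved by capillary electrophoresis for fluorescence quantitation; activity is scored up or down against DMSO.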

The nature of assay [6]: ATG_SREBP_CIS: Attagene CIS-FACTORIAL HepG2 Assay for human Sterol Regulatory Element Binding (SREBP) (AID 2282962). The following applies: HepG2 Attagene cis-factorial SREBP reporter, mRNA; actives raise or lower the signal. The procedure, abridged: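 Transfected HepG2 (cis-regulated reporter library, endogenous TFs) → compound 24 h → total RNA → oligo(dT) RT → reporter-specific PCR → FAM primer extension, HpaI cut → CE fluorescence. Fit bidirectional vs DMSO.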

Assay [7] deals with Signal transducer and activator of transcription 3 (Homo sapiens) (UniProt P40763). The experiment in a line: ATG_STAT3_CIS: Attagene CIS-FACTORIAL HepG2 Assay for human Signal Transducer and Activator of Transcription 3 (STAT3) (AID 2282963). Particulars: HepG2, Attagene cis-factorial STAT3 reporter transcription; actives raise or lower the signal. The procedure, abridged:
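Values derive from bidirectional fits relative to DMSO of reporter mRNA levels, measured by RT-PCR with capillary electrophoresis, in HepG2 cells carrying transiently transfected cis-regulated reporter units and exposed 24 h.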

The nature of assay [8]: ATG_TA_CIS: Attagene CIS-FACTORIAL HepG2 Assay for human TA Basal Promoter (AID 2282964). Particulars: HepG2 Attagene CIS-factorial TA basal promoter reporter; actives raise or lower the signal. In a few lines:
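Read-out: fluorescent reporter-transcript fragments resolved by capillary electrophoresis after RT-PCR and HpaI digestion. Source: HepG2 cells carrying transiently transfected multi-reporter cis constructs, treated 24 h. Endpoint fitted bidirectionally relative to DMSO.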

Assay [9] is described as follows: ATG_TCF_b_cat_CIS: Attagene CIS-FACTORIAL HepG2 Assay for human T-Cell-Factor with beta-catenin (TCF/b-cat) (AID 2282965). The following applies: HepG2 TCF/beta-catenin cis-reporter transcription, actives raise or lower the signal. The procedure, abridged:
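HepG2, transient MRTU transfection, cis-element-driven reporters (endogenous TFs). 24 h compound exposure. Readout: reporter mRNA by RT-PCR + 6-FAM primer extension, HpaI digest, capillary electrophoresis. Gain/loss fit vs DMSO baseline.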

A short description of assay [10]: ATG_TAL_CIS: Attagene CIS-FACTORIAL HepG2 Assay for human TAL Basal Promoter (AID 2282966).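 Also: background control endpoint measuring basal TAL promoter reporter mRNA not a specific factor.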 Particulars: HepG2 Attagene cis-factorial TAL promoter reporter; actives raise or lower the signal. The procedure, abridged:
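Fluorescence of labelled reporter cDNA fragments, resolved by capillary electrophoresis, gave the readout. Human HepG2 liver cells carried transiently transfected cis-element reporter units and were treated for 24 hours; activity was fitted bidirectionally against DMSO.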

A short description of assay [11]: ATG_TGFb_CIS: Attagene CIS-FACTORIAL HepG2 Assay for human Transforming Growth Factor (TGF) (AID 2282967). Particulars: HepG2 Attagene CIS TGFb reporter, mRNA transcription; actives raise or lower the signal. The procedure, abridged:
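Transient MRTU transfection of HepG2 (FuGene 6). Dose 24 h. TriZol RNA, oligo(dT) RT, PCR, 6-FAM primer extension, HpaI cut, CE. Bidirectional fit, DMSO = baseline.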

The target of assay [12] is Estrogen receptor (Homo sapiens) (UniProt P03372). Kind of assay: ATG_ERa_TRANS: Attagene TRANS-FACTORIAL HepG2 Assay for human Estrogen Receptor alpha (ERa) (AID 2282970; active = hit-call score of the fitted dose curve at least 0.9, where 1 is the maximum). Particulars: HepG2 Attagene TRANS ERa GAL4 reporter, mRNA. In a few lines:
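Human liver HepG2, transient transfection of multiple GAL4-UAS reporter units; TRANS format (exogenous NR-Gal4 chimera). 24 h dosing. Readout: reporter mRNA, RT-PCR, 6-FAM primer extension, HpaI digest, capillary electrophoresis. Positive direction vs DMSO.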

The target of assay [13] is X-box-binding protein 1 (Homo sapiens) (UniProt P17861). Kind of assay: ATG_Xbp1_CIS: Attagene CIS-FACTORIAL HepG2 Assay for human X-box Binding Protein 1 (XBP1) (AID 2282972). The following applies: HepG2 XBP1 cis-element reporter, Attagene multiplex; actives raise or lower the signal. The procedure, abridged:
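HepG2, transient MRTU transfection (cis-promoter driven), 24 h compound exposure. Total RNA → oligo(dT) RT → PCR → 6-FAM labeling → HpaI cut → CE. Bidirectional fit vs DMSO.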

Assay [14] is described as follows: ATG_M_19_TRANS: Attagene TRANS-FACTORIAL HepG2 Assay for M19 Transcription Factor (Internal Marker) (AID 2282974; active = hit-call score of the fitted dose curve at least 0.9, where 1 is the maximum). The following applies: HepG2 Attagene TRANS-FACTORIAL M19 internal marker reporter. The procedure, abridged: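 Multiplexed TRANS format: HepG2 liver cells bearing transient GAL4-UAS reporter units, chemical treatment 24 h, reporter transcripts quantified by RT-PCR plus capillary electrophoresis. DMSO defines baseline.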

Assay [15] can be described thus: ATG_GAL4_TRANS: Attagene TRANS-FACTORIAL HepG2 Assay for GAL4 (Internal Marker) (AID 2282976; active = hit-call score of the fitted dose curve at least 0.9, where 1 is the maximum). The following applies: HepG2 Attagene TRANS GAL4 internal marker reporter. In a few lines: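 First, HepG2 cells were transfected with reporter units under GAL4-UAS control. Next, they were treated with chemical for 24 h. Finally, RNA was reverse-transcribed, PCR-amplified, FAM-labelled and resolved by capillary electrophoresis, with induction scored against DMSO.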

Assay [16] in a line: ATG_VDRE_CIS: Attagene CIS-FACTORIAL HepG2 Assay for human Vitamin D Receptor Element (VDRE) (AID 2282968). The following applies: HepG2 VDRE cis-reporter transcription, actives raise or lower the signal. In a few lines: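 Cell-based multiplexed reporter format in human liver HepG2 cells, 24 h post-dose. Fluorescence from capillary electrophoresis of reporter cDNA gives the signal, with DMSO as negative control and baseline.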

For assay [17], the target named is Nuclear receptor subfamily 1 group I member 3 (Homo sapiens) (UniProt Q14994). Kind of assay: ATG_CAR_TRANS: Attagene TRANS-FACTORIAL HepG2 Assay for human Constitutive Androstane Receptor (CAR) (AID 2282969; active = hit-call score of the fitted dose curve at least 0.9, where 1 is the maximum;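 also: activators raise reporter mRNA above DMSO so AC50 marks induction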). The following applies: HepG2 Attagene TRANS-FACTORIAL CAR reporter. In a few lines: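 HepG2 cells transiently transfected with GAL4-UAS reporter units; TRANS format reads activity of exogenous chimeric NR-Gal4 protein. After 24 h dosing, reporter mRNA quantified by RT-PCR, 6-FAM labelling and capillary electrophoresis; gain of signal fitted against DMSO.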

Assay [18] concerns the target Steroid hormone receptor ERR1 (Homo sapiens) (UniProt P11474). Kind of assay: ATG_ERRa_TRANS: Attagene TRANS-FACTORIAL HepG2 Assay for human Estrogen-Related Receptor alpha (ERRa) (AID 2282971; active = hit-call score of the fitted dose curve at least 0.9, where 1 is the maximum). The following applies: HepG2 Attagene TRANS reporter, ERRa transactivation. In a few lines:
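Reporter transcript induction was quantified by RT-PCR and capillary electrophoresis of FAM-labelled, HpaI-cut products after 24 h treatment of HepG2 cells carrying transiently transfected GAL4-UAS reporter units and an exogenous ERRa-Gal4 fusion; activity scored as increase over DMSO.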

The nature of assay [19]: ATG_PPRE_CIS: Attagene CIS-FACTORIAL HepG2 Assay for human Peroxisome Proliferator-activated Response Element (PPRE) (AID 2282958). Particulars: HepG2 PPRE cis-element reporter, Attagene transcription factor profiling; actives raise or lower the signal. In a few lines: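 DMSO served as negative control and baseline for bidirectional curve fitting. Signal came from PPRE-regulated reporter mRNA in HepG2 cells, measured 24 h post-dosing by RT-PCR, 6-FAM primer extension and capillary electrophoresis.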

Inconclusive results are not listed. Calls of active or inactive are those of the source. The calls were made as follows, unless noted: active = hit-call score of the fitted dose curve at least 0.9, where 1 is the maximum; inactive = score below 0.9.

Signal transducer and activator of transcription 3 (Homo sapiens), sequence (P40763 whole entry, looked up): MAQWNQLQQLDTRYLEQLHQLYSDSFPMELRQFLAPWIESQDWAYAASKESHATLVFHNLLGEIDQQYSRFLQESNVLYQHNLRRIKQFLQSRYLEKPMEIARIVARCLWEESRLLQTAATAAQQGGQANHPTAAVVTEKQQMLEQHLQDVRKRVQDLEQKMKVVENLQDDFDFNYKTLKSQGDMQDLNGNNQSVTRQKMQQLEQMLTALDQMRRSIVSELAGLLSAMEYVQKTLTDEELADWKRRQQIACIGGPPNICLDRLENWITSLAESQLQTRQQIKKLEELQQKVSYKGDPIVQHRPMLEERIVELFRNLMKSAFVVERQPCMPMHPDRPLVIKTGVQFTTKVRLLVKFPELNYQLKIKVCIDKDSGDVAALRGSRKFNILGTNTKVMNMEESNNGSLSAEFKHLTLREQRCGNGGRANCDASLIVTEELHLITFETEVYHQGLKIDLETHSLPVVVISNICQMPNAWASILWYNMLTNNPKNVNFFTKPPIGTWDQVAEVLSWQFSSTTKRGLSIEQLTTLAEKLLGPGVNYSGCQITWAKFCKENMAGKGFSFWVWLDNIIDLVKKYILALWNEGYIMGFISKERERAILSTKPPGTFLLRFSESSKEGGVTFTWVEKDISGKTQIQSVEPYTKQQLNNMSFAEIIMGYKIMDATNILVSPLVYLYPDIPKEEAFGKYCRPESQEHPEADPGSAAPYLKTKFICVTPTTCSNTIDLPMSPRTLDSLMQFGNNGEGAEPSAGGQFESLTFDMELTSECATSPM
Paired box protein Pax-6 (Homo sapiens), sequence (P26367 whole entry, looked up): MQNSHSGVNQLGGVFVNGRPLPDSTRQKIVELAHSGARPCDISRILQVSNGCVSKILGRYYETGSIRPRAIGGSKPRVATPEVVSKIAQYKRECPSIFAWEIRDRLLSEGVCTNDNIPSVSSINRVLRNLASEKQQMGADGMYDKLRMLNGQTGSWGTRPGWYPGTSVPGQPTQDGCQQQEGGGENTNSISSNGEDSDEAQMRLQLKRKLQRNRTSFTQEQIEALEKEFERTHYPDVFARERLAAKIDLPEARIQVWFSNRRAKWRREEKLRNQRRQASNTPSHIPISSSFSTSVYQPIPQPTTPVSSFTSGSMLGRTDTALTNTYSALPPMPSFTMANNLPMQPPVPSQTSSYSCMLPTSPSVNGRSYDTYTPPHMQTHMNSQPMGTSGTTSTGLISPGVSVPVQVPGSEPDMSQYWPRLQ
Transcription factor Sp1 (Homo sapiens), sequence (P08047 whole entry, looked up): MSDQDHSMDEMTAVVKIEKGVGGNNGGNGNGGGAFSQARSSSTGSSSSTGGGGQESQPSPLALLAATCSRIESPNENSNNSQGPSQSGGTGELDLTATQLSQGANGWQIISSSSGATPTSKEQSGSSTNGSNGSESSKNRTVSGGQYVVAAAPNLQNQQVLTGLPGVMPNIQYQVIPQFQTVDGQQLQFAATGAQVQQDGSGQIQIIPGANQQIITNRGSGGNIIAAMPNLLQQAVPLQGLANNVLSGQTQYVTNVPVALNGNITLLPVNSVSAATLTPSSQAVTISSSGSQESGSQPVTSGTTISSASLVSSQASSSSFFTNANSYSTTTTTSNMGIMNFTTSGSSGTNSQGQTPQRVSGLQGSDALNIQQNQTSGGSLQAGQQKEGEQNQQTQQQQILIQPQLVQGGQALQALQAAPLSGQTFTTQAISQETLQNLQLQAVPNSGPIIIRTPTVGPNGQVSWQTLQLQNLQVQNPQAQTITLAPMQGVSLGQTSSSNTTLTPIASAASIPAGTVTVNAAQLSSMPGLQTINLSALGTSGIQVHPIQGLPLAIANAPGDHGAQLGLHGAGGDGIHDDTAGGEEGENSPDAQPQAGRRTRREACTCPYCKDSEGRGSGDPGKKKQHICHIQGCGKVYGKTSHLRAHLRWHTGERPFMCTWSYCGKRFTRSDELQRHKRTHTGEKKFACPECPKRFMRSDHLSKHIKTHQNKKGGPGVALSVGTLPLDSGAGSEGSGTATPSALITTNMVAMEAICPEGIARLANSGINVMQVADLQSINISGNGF
Estrogen receptor (Homo sapiens), sequence (P03372 whole entry, looked up, the tested form may be a part): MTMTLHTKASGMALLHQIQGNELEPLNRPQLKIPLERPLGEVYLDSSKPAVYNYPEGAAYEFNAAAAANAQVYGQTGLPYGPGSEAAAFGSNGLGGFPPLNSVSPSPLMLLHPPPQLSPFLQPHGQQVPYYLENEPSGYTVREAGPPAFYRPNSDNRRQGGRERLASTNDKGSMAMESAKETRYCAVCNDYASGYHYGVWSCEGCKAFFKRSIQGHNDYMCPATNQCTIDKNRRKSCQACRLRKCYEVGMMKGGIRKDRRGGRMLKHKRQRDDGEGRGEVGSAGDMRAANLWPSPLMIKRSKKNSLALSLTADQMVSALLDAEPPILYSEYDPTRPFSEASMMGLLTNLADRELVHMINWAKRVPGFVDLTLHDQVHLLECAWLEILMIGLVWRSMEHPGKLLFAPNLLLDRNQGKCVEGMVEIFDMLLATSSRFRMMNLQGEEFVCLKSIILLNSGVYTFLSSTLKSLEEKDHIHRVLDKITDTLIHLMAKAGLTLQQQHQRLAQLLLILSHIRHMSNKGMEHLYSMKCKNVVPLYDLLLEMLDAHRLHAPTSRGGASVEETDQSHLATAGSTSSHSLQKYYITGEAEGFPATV
X-box-binding protein 1 (Homo sapiens), sequence (P17861 whole entry, looked up): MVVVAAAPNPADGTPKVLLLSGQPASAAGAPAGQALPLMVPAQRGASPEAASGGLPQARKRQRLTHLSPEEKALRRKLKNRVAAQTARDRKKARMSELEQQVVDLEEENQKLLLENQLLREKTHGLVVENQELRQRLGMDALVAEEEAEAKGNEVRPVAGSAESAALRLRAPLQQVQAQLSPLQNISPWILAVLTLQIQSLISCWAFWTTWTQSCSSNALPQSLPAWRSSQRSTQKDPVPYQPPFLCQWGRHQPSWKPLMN
Steroid hormone receptor ERR1 (Homo sapiens), sequence (P11474 whole entry, looked up, the tested form may be a part): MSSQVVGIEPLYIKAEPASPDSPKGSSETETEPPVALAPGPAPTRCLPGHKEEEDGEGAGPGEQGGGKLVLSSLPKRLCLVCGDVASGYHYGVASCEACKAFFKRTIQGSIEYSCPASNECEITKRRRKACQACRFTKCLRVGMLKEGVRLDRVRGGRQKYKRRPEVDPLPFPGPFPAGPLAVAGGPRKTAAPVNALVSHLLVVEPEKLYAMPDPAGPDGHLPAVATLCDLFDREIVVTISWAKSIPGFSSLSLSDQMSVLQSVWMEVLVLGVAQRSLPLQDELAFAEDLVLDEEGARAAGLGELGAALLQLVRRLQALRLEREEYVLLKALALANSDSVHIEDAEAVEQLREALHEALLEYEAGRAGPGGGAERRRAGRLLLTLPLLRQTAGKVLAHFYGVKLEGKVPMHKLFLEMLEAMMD
Nuclear receptor subfamily 1 group I member 3 (Homo sapiens), sequence (Q14994 whole entry, looked up, the tested form may be a part): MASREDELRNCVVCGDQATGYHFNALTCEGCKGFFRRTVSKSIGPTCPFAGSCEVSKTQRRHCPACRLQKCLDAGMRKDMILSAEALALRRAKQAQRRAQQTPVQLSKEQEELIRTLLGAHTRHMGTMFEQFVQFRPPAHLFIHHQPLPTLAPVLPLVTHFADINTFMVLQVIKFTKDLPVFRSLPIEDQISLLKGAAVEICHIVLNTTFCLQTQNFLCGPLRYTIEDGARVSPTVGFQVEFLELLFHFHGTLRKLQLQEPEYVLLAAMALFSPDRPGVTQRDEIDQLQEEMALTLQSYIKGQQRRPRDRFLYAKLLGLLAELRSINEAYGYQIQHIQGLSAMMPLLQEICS

With `c1ccc2c(c1)ccc1cc3c(ccc4ccccc43)cc12`, the outcome in [1], in assay [2], in [3], in assay [4], in [5] and in [6] was inactive. Further, the outcome in assay [7], in assay [8], in [9], in assay [10], in assay [11] and in assay [12] was inactive. For the same compound, the outcome in [13], in assay [14] and in [15] was inactive.
Consider `O=C1C(N(CO)C(=O)NCO)N(CO)C(=O)N1CO` (stereo not given), for which the outcome in [1], in [2], in [3], in [4], in assay [5] and in assay [6] was inactive. For the same compound, the result in assay [7], in assay [8], in assay [9], in [10], in assay [11] and in assay [16] was inactive. Also, the call in assay [17], in assay [12], in assay [13], in assay [14] and in assay [15] was inactive.
Turning to `Cc1cc(=O)n(-c2ccccc2)n1C`, the call in [1], in assay [2], in assay [3], in assay [4], in [5] and in assay [6] was inactive. The result in [7], in assay [8], in assay [9], in [10], in assay [11] and in [16] was inactive. Moreover, the outcome in [12], in assay [18], in assay [13] and in assay [14] was inactive.
By AC50 is commonly meant the concentration giving half of the maximal activity seen. In the case of `C=C[C@](C)(O)CC[C@@H]1[C@@]2(C)CCCC(C)(C)[C@@H]2CC[C@@]1(C)O`, the compound was called inactive in [1], in [19], in [4], in assay [5], in assay [6] and in assay [7]. Further, the call in assay [8], in assay [10], in assay [11], in assay [12] and in assay [13] was inactive. Further, the AC50 in assay [2] is 0.357 µM (active).
